GIRK2 act – activators of NPY4-receptor-primed GIRK2 channels, summary, cell-based, HEK293, thallium flux; HEK293 GIRK2/NPY4 cells, thallium flux fluorescence; activation (% efficacy), % for hits at 75 µM; 34,000 tested, under 10 active;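 active = primary screen hit, no activity in plain HEK293 cells, and in GIRK2-only cells above 5% efficacy rising with concentration; inactive = the rest, including fluorescent compounds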;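 note: efficacy is normalized control-subtracted fluorescence 15 s after thallium addition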
Target sequence (P48051 whole entry, looked up): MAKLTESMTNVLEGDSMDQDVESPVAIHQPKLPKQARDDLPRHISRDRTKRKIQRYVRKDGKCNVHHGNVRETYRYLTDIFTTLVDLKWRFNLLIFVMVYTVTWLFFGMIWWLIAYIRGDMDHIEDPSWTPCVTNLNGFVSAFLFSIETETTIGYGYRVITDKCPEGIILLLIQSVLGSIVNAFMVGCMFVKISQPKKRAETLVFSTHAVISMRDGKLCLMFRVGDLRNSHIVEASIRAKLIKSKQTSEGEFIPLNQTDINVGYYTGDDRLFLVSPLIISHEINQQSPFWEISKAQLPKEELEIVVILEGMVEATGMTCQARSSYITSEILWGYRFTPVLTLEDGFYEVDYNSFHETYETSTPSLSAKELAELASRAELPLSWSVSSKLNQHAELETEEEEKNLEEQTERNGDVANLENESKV
GluA2 TARP mod – modulators of GluA2-stargazin AMPA receptor complexes, primary screen, cell-based, membrane potential dye; Voltage-dependent calcium channel gamma-2 subunit (Mus musculus) + Glutamate receptor 2 …; HEK293 GluA2+stargazin, membrane potential dye (FDSS), glutamate EC50; hits were called plate by plate, in both directions; calls only at 30 µM; 40,000 compounds, 3.5% hits;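 active = any of four per-well response measures lying three or more SD from its plate-wide compound average, in either direction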
The depositor's hits bear a star; i = inactive; . = not tested or not shown; + = active, no number; ! = not active in a repeat. This is one part of a sample in which hits are shown more often than they occur.

SMILES | GIRK2 act | GluA2 TARP mod
CC(=O)NCCc1nc2ccccc2n1Cc1c(C)c(C)cc(C)c1C | i | +
CCCS(=O)(=O)N1CCN=C1SCc1ccccc1F | . | i
COCCn1c(SCC(=O)c2c(C)[nH]c3ccccc23)nc2cc(C(=O)NC(C)C)ccc2c1=O | . | +
Cc1cccc(C(=O)N2CCC3(CC2)CC(=O)c2ccccc2O3)c1 | . | +
O=S(=O)(NCC(O)c1ccc(C(F)(F)F)cc1)c1ccc(F)c(Cl)c1 (stereo unspecified) | i | +
O=C(c1cccs1)N1CCN(c2cc(N3CCCC3)ncn2)CC1 | i | +
CCc1ccccc1Nc1ncnc2c1nnn2CC | i | i
CCCNC(=O)CCCCn1c(=O)c2ccccc2n(CC(=O)Nc2cccc(SC)c2)c1=O | i | i
COc1ccc(S(=O)(=O)CCC(=O)N(Cc2ccccc2)c2nc3ccccc3s2)cc1 | i | i
CCOC(=O)COc1ccc2c(=O)c(-c3ccccc3)c(C)oc2c1 | . | i
CCc1cc(S(=O)(=O)N2CCN(C)CC2)ccc1OC | . | i
CC(C)CCN1C(=O)C(C)(C)COc2cc(NC(=O)COc3ccccc3)ccc21 | . | i
CCN(CC)CCn1c(SCC#N)nc2cc(C(=O)OC)ccc2c1=O | i | +!
COc1ccc(C(=O)Nc2nnc(-c3ccccc3OC)o2)cc1OC | . | +
NC(=O)CSc1nc(-c2ccccc2)c(NC(=O)CCc2ccccc2)s1 | i | +
O=C(Nc1cccc(N2CCCCC2=O)c1)c1ccco1 | i | i
Cc1cc(C)c2c(n1)nn1c(N3CCN(CCOc4ccc(Cl)cc4)CC3)cc(C)nc21 | . | i
Cn1c(=O)c2cc(C(=O)N3CCN(C(=O)c4ccco4)CC3)sc2n(C)c1=O | i | i
COc1cc(-c2nnc(NC(=O)c3ccc(OC(C)C)cc3)o2)cc(OC)c1OC | . | i
COc1ccc(-c2noc(CSc3nc4ccccc4c(=O)n3Cc3ccco3)n2)cc1OC | . | +
COc1ccc(CCC(=O)Nc2sc(SCC(N)=O)nc2-c2ccccc2)cc1 | i | i
CSc1ncccc1C(=O)N1CCC(CNC(=O)/C=C/c2cccs2)CC1 | i | i
COc1cccc(C(=O)NCCOc2ccc(F)cc2)c1OC | i | i
COc1ccc(-c2nnc3ccc(OCCNC(=O)Nc4ccc(F)cc4)nn23)cc1 | i | +
Cc1cc(N2CC(C)OC(C)C2)nc2ccccc12 (stereo unspecified) | . | +
SMILES | GIRK2 act | GluA2 TARP mod
O=C1CCc2cc(NC(=O)NC(c3ccccc3)c3ccccc3)ccc2N1 | i | i
COc1ccc(CNC(=O)C(=O)NCC(c2cccc(OC)c2)N2CCOCC2)cc1 (stereo unspecified) | i | i
COc1ccc(S(=O)(=O)CCC(=O)Nc2ccccc2Oc2ccccc2)cc1 | i | i
COc1ccc(C(=O)N(c2cccc(OC)c2)C2C=CS(=O)(=O)C2)cc1 (stereo unspecified) | i | i
CCc1ccc(-c2cc3c(=O)n(Cc4nc(-c5ccc(OC)cc5OC)no4)ccn3n2)cc1 | i | i
COc1ccc(CCNC(=O)c2nnn(-c3ccccc3)c2CSc2ncccn2)cc1OC | i | i
O=C(Nc1sccc1-c1nc2ccccc2s1)c1ccc([N+](=O)[O-])s1 | i | i
CC1CCN(c2nc3c(c(=O)[nH]c(=O)n3C)n2CC(O)CO)CC1 (stereo unspecified) | . | i
COc1ccc(S(=O)(=O)Nc2nc(CCC(=O)NC(C)C)cs2)cc1 | i | i
O=C(Nc1nc(-c2ccncc2)cs1)C1CCN(S(=O)(=O)c2cccs2)CC1 | . | +
O=C(Nc1nc(C(=O)N2CCc3ccccc3C2)co1)c1ccco1 | i | +
CCc1ccc(-n2nnnc2SC(C)C(=O)Nc2ccccc2OC)cc1 (stereo unspecified) | . | i
O=S(=O)(NC1(c2nc(-c3cnccn3)no2)CCCCC1)c1ccc(F)c(Cl)c1 | i | +
Cc1nnsc1C(=O)N1CCC(CNC(=O)c2c(-c3ccccc3Cl)noc2C)CC1 | i | i
CCCNC(=O)CCCCn1c(=O)c2ccccc2n(CC(=O)Nc2ccc(OC)c(OC)c2)c1=O | . | i
Cc1ccc(CNC(=O)c2cc3c(=O)n4ccccc4nc3n(Cc3ccco3)c2=N)cc1 | i | i
CCOC(=O)c1c(NC(=O)COc2cccc3c2CCN(Cc2ccc(Br)cc2)C3=O)sc2c1CCC2 | . | +
COc1ccc(-c2nc3c(c(=O)c4ccccc4n3C)c(=O)n2CC(C)C)cc1 | . | i
COc1ccc(NC(=O)Cc2csc(Nc3cccc(C(F)(F)F)c3)n2)cc1OC | i | i
O=C(/C=C/c1ccco1)Nc1ccc(CC(=O)N2CCC(O)CC2)cc1 | i | .
